This is a sample that favours compounds with a hit; in the whole collection about 1.1% have one here.
NR5A2 inv ag = suppresses constitutive activity of human LRH-1. 360,000 compounds, 0.13% hits. inhibition, % at 3.6 µM. AID 602396. HEK293T StAR-luciferase reporter, LRH-1 transfected, 24 h;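 active = inhibition above the mean inhibition of all tested compounds plus 3 SD, cut at about 73% in these data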;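 note: 0% = DMSO wells and 100% = reporter-only cells lacking LRH-1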
NCOA1 inh = inhibitors of human steroid receptor coactivator 1 (SRC1); Q15788; HEK293 GAL4-SRC1 luciferase reporter, luminescence; inhibition, % at 3.6 µM; 360,000 compounds, 0.12% hits;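 active = inhibition above the campaign mean plus 3 SD, with each screening campaign given its own cutoff, cut at about 60% in these data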;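 note: 0% = DMSO treated cells and 100% = gossypol at 36 µM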
NR2F2 inh = inhibitors of human COUP-TFII (NR2F2); P24468; HEK293T NGFI-A luciferase reporter, luminescence; inhibition, % at 8.6 µM; 370,000 compounds, 0.7% hits; AID 686940;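 active = inhibition above a per-plate cutoff, mean inhibition of test wells between control levels plus 3 SD, cut at about 38% in these data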;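 note: cells cotransfected with COUP-TFII expression vector driving the NGFI-A reporter; 0% = median of COUP-TF2 test wells and 100% = reporter-only cells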
NCOA3 inh = inhibits human SRC3 coactivator; HEK293 GAL4-SRC3 luciferase reporter, luminescence; AID 588352; inhibition, % at 3.6 µM; 360,000 compounds, 0.17% hits; Q9Y6Q9;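 active = inhibition above a per-campaign cutoff, the mean of all compounds plus 3 SD, cut at about 60% in these data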;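 note: 0% = DMSO-treated cells and 100% = gossypol-treated cells at 36 µM; higher means less SRC3-driven luciferase light from the GAL4 reporter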
SRC2 inh = inhibits human steroid receptor coactivator 2; inhibition, % at 9 µM; Q15596; 370,000 compounds, 0.17% hits; AID 651957; HEK293 GAL4-SRC2 luciferase reporter, luminescence;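 active = inhibition above the mean inhibition of all tested compounds plus 3 SD, set per campaign, cut at about 52% in these data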;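 note: 0% = DMSO treated cells and 100% = cells given Gossypol at 36 µM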
GalR3 antagonist = blocks the human galanin receptor 3; O60755; HEK293 GalR3-CNG cAMP membrane potential fluorescence; galR3 body fused to GalR1 C-terminus; inhibition, % at 3 µM; 360,000 compounds, 0.44% hits;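 active = inhibition above the screen-wide average plus 3 SD, cut at about 13% in these data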;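 note: forskolin and galanin both at EC90 stimulate the cells; cAMP rise reported by CNG channel membrane potential dye signal; 0% = forskolin plus galanin with DMSO and 100% = forskolin alone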
* = called active by the depositor.

What do the screens show for `O=C(O)CCSc1ncnc2sc(-c3ccccc3)cc12`?
NR5A2 inv ag: 15; NCOA1 inh: 10; NR2F2 inh: 23; NCOA3 inh: 30; SRC2 inh: 81*; GalR3 antagonist: -2

Results for CC(=O)c1cccc(CN2CCN(CCc3ccccc3)C(CCO)C2)c1 (stereo not drawn) ?
NR5A2 inv ag: 13; NCOA1 inh: 9; NR2F2 inh: 4; NCOA3 inh: 5; SRC2 inh: 20; GalR3 antagonist: 5

Results for CC(=NNC(=S)Nc1cccc(Cl)c1)c1ccccn1 ?
NR5A2 inv ag: 46; NCOA1 inh: 58; NR2F2 inh: 8; NCOA3 inh: 67*; SRC2 inh: 30; GalR3 antagonist: -3

Results for COc1ccc(-n2c(C)cc(C3=NNC(=NC4CC4)SC3)c2C)cc1 ?
NR5A2 inv ag: -36; NCOA1 inh: -45; NR2F2 inh: 1; NCOA3 inh: -53; SRC2 inh: -66; GalR3 antagonist: -6

What do the screens show for `CCOc1ccccc1NC(=O)c1ccc(CN2CCc3ccccc3C2)cc1`?
NR5A2 inv ag: 37; NCOA1 inh: 1; NR2F2 inh: 9; NCOA3 inh: -14; SRC2 inh: 0; GalR3 antagonist: -8

What do the screens show for `Cc1ccc(NC(=O)c2cc3ccccc3oc2=O)cc1S(=O)(=O)N(C)C`?
NR5A2 inv ag: 75*; NCOA1 inh: 85*; NCOA3 inh: 85*

How did COC1C(CO)OC(n2c3c(Cl)cccc3c3c4c(c5c6cccc(Cl)c6[nH]c5c32)C(=O)NC4=O)C(O)C1O (stereo not drawn) do in these assays?
NR5A2 inv ag: 29; NCOA1 inh: 70*; NR2F2 inh: 3; NCOA3 inh: 64*; SRC2 inh: -23; GalR3 antagonist: -4

What do the screens show for `COc1cccc2nc3c(C(=O)NCCN(C)C)cccc3cc12`?
NR5A2 inv ag: 23; NCOA1 inh: 63*; NR2F2 inh: -47; NCOA3 inh: 56; SRC2 inh: -102; GalR3 antagonist: -2

Results for O=C(COC(=O)c1cnc(Cl)c(Cl)c1)NCCC1=CCCCC1 ?
NR5A2 inv ag: -7; NCOA1 inh: -25; NR2F2 inh: 11; NCOA3 inh: -3; SRC2 inh: -5; GalR3 antagonist: -3

What do the screens show for `COc1cccc(/C=N/NC(=O)CNC(=O)c2cccnc2)c1O`?
NR5A2 inv ag: 2; NCOA1 inh: 10; NR2F2 inh: 19; NCOA3 inh: 1; SRC2 inh: -15; GalR3 antagonist: -7

What do the screens show for `CC(Sc1nnc(-c2ccco2)n1C)C(=O)Nc1ccc(N2CCOCC2)cc1` (stereo not drawn)?
NR5A2 inv ag: -17; NCOA1 inh: -7; NR2F2 inh: -15; NCOA3 inh: 5; SRC2 inh: -7; GalR3 antagonist: 1

How did CC(C)(C)c1nnc(N/N=C/c2cc(Br)ccc2O)n(N)c1=O do in these assays?
NR5A2 inv ag: 2; NCOA1 inh: 67*; NR2F2 inh: 5; NCOA3 inh: 76*; SRC2 inh: 32; GalR3 antagonist: -11

How did COc1ccc(C(=O)C(CCC(CNC(C)(C)C)C(=O)c2ccc(OC)cc2)CNC(C)(C)C)cc1 (stereo not drawn) do in these assays?
NR5A2 inv ag: 12; NCOA1 inh: 23; NR2F2 inh: 3; NCOA3 inh: 35; SRC2 inh: 54*; GalR3 antagonist: 0

What do the screens show for `COc1ccc(C(=O)NCCNc2nc3cc(C)cc(C)c3cc2C#N)c(OC)c1`?
NR5A2 inv ag: 30; NR2F2 inh: 10; SRC2 inh: 77*; GalR3 antagonist: -6

What do the screens show for `CCC(C(=O)OCC(=O)c1c(N)n(CC(C)C)c(=O)n(C)c1=O)c1ccccc1` (stereo not drawn)?
NR5A2 inv ag: 0; NCOA1 inh: 5; NR2F2 inh: 2; NCOA3 inh: 11; SRC2 inh: 1; GalR3 antagonist: 1

What do the screens show for `Cc1cc(C(=O)COC(=O)C23CC4CC(CC(O)(C4)C2)C3)c(C)n1-c1c(C)n(C)n(-c2ccccc2)c1=O`?
NR5A2 inv ag: 12; NCOA1 inh: -3; NR2F2 inh: 9; NCOA3 inh: -4; SRC2 inh: 0; GalR3 antagonist: 1

Screening data from PubChem BioAssay.
